Screening results from PubChem BioAssay.
Shown are actives, neighbours in structure and some others; about 19% of the full set was active somewhere.
KB-V1 cytotox – kills drug-selected multidrug resistant KB-V1 cells | KB-V1 MDR cells viability, CellTiter-Glo, 72 h | Potency, µM (titrated, usually from 46.1 µM), hits mostly cytotoxic | actives 3.4% (n = 400,000); further: nearly all actives have a fitted effect of over 60% in size
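In this primary screen, KB-V1 cells overexpressing P-gp are incubated with library compounds (lowest to highest concentration) for 72 h at 37 degrees C before a luminescent ATP viability read.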
HT1080NT lethal – kills 2HG-producing HT-1080-NT fibrosarcoma cells; HT-1080-NT fibrosarcoma viability, CellTiter-Glo ATP luminescence, 48 h; Potency, µM (series often up to 46.1 µM), without a hit: top-dose activity, negative = less viability, most hits filed as cytotoxic; actives 1.6% (n = 360,000); AID 686970;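 further: NT is the 2HG producing partner of a matched IDH1 knockdown line; 0% = DMSO-treated cells and -100% = media-only wells without cells; nearly all actives have a fitted effect of over 55% in size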
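Compounds were tested in concentration-response format on HT-1080-NT cells for 48 hours at 37 degrees C. Cell viability came from CellTiter-Glo luminescence; curves were classified by r2, response magnitude and activity.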
TDP1 cell CPT – growth inhibition of DT40 Tdp1-/-;hTDP1 cells with camptothecin (screen for TDP1 inhibitors); chicken DT40 Tdp1-/-;hTDP1 cells + 20 nM CPT, ATP luminescence, 48 h; Potency, µM (doses to about 46.2 µM), without a hit: top-dose activity change, negative = growth inhibition, hits mostly inhibitors; actives 12% (n = 420,000); further: nearly all actives have a fitted effect of over 55% in size
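Chicken DT40 Tdp1-/- cells stably complemented with human TDP1 were seeded at 400 cells/well in medium containing 20 nM camptothecin, exposed to pin-transferred compounds, and grown at 37 °C for at least 48 hr. Viability was read as ATP luminescence.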
HT1080 IDH1KD tx – toxicity to HT-1080 IDH1 knockdown cells (counter line); HT-1080 IDH1 knockdown viability, ATP luminescence, 48 h; Potency, µM (titrated, usually from 46.1 µM), inactives show at the highest dose activity, negative = toxicity, hits mostly cytotoxic; actives 2% (n = 360,000);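 further: 0% = DMSO wells and -100% = cell-free medium wells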
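Assay cells: HT-1080 with IDH1 knockdown, 750 per well, RPMI/5% FBS. Exposure: 48 h at 37 °C following 2 h pre-incubation. Read: CellTiter-Glo luminescence; fitted concentration-response, curve class assigned.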
TDP1 cell noCPT – qHTS for Inhibitors of human tyrosyl-DNA phosphodiesterase 1 (TDP1): qHTS in cells in absence of CPT; AID 686978, 2013; Potency, µM (doses to about 46.2 µM), for the others: at the highest dose activity change, negative = growth inhibition, hits mostly inhibitors; actives 15% (n = 420,000); DT40 Tdp1-/- hTDP1 cells, no CPT, ATP luminescence, 48 h; further: nearly all actives have a fitted effect of over 55% in size
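Readout: luminescence from CellTiter-Glo after 30 min in the dark at RT. Cells: DT40 Tdp1-/- with stable hTDP1, 400/well. Exposure: compounds alone, ≥48 hr, 37 °C.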
KB-3-1 tox – kills parental KB-3-1 adenocarcinoma cells; Potency, µM (top dose mostly 46.1 µM), usual class: cytotoxic; actives 1.4% (n = 400,000); KB-3-1 viability, CellTiter-Glo ATP luminescence, 72 h; further: nearly all actives have a fitted effect of over 60% in size
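Parental KB-3-1 viability, qHTS format: 72 h compound exposure, 37 °C; CellTiter-Glo; media-only wells and DMSO plates as controls; concentration-effect fits on corrected data.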
An asterisk follows results filed as active; i = inactive; ? = inconclusive; / = no result shown. The call rests on the fitted dose curve; in most records, active means well fitted curve in the direction sought with a large enough effect; inconclusive means small, poorly fitted or top-dose-only effect, or another doubt; inactive means no such curve, though single readings can be large; an effect the other way counts as inactive or inconclusive. Unless noted, on the % scale 0 is the no-effect control and ±100 the full control effect; potency means the concentration at half of the fitted maximal effect.

SMILES | KB-V1 cytotox | HT1080NT lethal | TDP1 cell CPT | HT1080 IDH1KD tx | TDP1 cell noCPT | KB-3-1 tox
COc1ccc(/C(N)=N/OC(=O)Cc2ccc(OC)c(OC)c2)cc1 | 8.2µM* | ? | ? | 16% | ? | ?
COc1cccc2c1C1COC3C4CC(C(=O)O)C(C(C2)N13)N4C (centres undefined) | 16µM* | 5.8µM* | 5.2µM* | 7.3µM* | 12µM* | ?
Cc1cccc(-c2c3c(nc4c2c(=O)n(C)c(=O)n4C)-c2ccccc2C3O)c1 (centres undefined) | i | 5% | 5.8µM* | -5% | 4.6µM* | i
O=C1C=CC(=O)N1CCCCCCCCCCN1C(=O)C=CC1=O | i | ? | 0.58µM* | ? | 1.3µM* | ?
COCCNc1nc(-c2ccccc2C(F)(F)F)nc2ccccc12 | / | / | -8% | / | -16% | /
COc1ccccc1CNC(=O)Cc1c(C)c2c(cc(C)c3c(C)c(C)oc32)oc1=O | / | / | -4% | / | 0% | /
CN(C)C(=S)N=c1ssc(=S)n1Cc1ccccc1 | ? | 5.8µM* | 2.6µM* | 8.2µM* | 3.7µM* | ?
C(=N\Nc1ccccn1)/c1cccnc1 | i | 9% | 4% | 4% | 0% | i
Cc1noc(C)c1NC(=O)Nc1ccc2c(c1)C(=O)N([C@H](C)CO)C[C@H](C)[C@H](CN(C)C(=O)NC1CCCCC1)OCCCC[C@@H](C)O2 | i | 1% | 5% | 10% | 4% | i
COc1ccccc1-c1cc2nc(C)cc(C)n2n1 | ? | 26% | 5% | 20% | -8% | i
O=S(=O)(c1ccccc1Cl)N1CCC(Cc2ccccc2)CC1 | i | -1% | -16% | 15% | -10% | i
COc1ccc(NC(=O)c2ccc(COCC(F)(F)F)cc2)cc1OC | 21µM* | 8% | 2% | -2% | ? | i
CCOC(=O)CN(C(=O)COc1nc(-c2ccccc2)cc(C)c1C#N)c1ccccc1C | i | 0% | 16µM* | 21% | 10µM* | 3.7µM*
CCOC(=O)N1CCN(c2nc(-c3cccs3)nc3ccccc23)CC1 | ? | -21% | 23µM* | -20% | 15µM* | i
NC(=S)N/N=C/c1ccccc1O | i | 7% | ? | 11% | ? | i
OCC1CCN(Cc2cn(Cc3ccccc3)nc2-c2cc3ccccc3o2)CC1 | ? | ? | ? | ? | ? | i
CC(C)c1ccc(NC(=O)N2CCN(c3ccc(Cl)c(Cl)c3)CC2)cc1 | / | / | ? | / | 0.92µM* | /
Cc1cc(OCCCCN2C(=O)NC(C)(C)C2=O)ccc1[N+](=O)[O-] | ? | -2% | ? | -23% | 12µM* | i
CCN(CC(=O)Nc1ccccc1C(F)(F)F)C(=O)c1cccc(N2C(=O)CCC2=O)c1 | i | 8% | 1% | 10% | -13% | i
CCOc1cc(S(=O)(=O)NCCCN2CCOCC2)c(C)cc1C | ? | 4% | 3% | 7% | -27% | i
Cc1ccsc1/C=N/NC(=O)c1sccc1C | i | ? | ? | ? | ? | i
CCOC(=O)c1cc(S(=O)(=O)Nc2c(C)cc(C)cc2C)[nH]n1 | i | / | -12% | / | -27% | i
OC(CNc1ccnc2cc(Cl)ccc12)CNC1CCCCC1 (centres undefined) | ? | 21µM* | 18µM* | 21µM* | 16µM* | ?
COc1ccc(N(C(=O)C2CCCCC2)S(=O)(=O)c2cccc3cccnc23)cc1 | ? | -9% | 15% | -13% | -24% | ?
Cc1ccc(C(=O)N2CCc3ccccc32)o1 | ? | -14% | -17% | -23% | 3.3µM* | ?
